A selection: hits, their analogues and other compounds. The true share with any hit is near 6.6%.
BoNT A protease: BoNT/A light chain protease inhibitors, primary screen, biochemical, flow cytometry, MLPCN library; AID 588499, 2011; Botulinum neurotoxin type A light chain protease (Clostridium botulinum A str. ATCC 3502); multiplex microsphere protease substrate cleavage; inhibition, % at 10 µM; 360,000 tested, 0.17% active; further: plate controls were buffer without enzyme for full effect and enzyme alone for no effect
Anthrax LF prot: Bacillus anthracis LF protease inhibitors, primary screen, biochemical, multiplex microsphere, MLPCN library | 360,000 tested, 0.12% active | inhibition, % at 10 µM | multiplex microsphere protease cleavage assay | Lethal factor (Bacillus anthracis), P15917; further: plate controls were buffer without enzyme for full effect and enzyme alone for no effect
Autofluor counter: flagged as autofluorescent in microsphere protease counterscreen | compound autofluorescence counterscreen, microsphere flow cytometry; active compounds read high | fluorescence intensity (test concentration not listed) | 360,000 tested, 3.1% active; in the data active means fluorescence intensity above about 16000; inconclusive means no clear call, values can overlap the other calls
BoNT-F LC inh: BoNT/F light chain protease inhibitors, primary screen, biochemical, flow cytometry, MLPCN library | Botulinum neurotoxin type F light chain protease (Clostridium botulinum) | Multiplex microsphere protease cleavage assay | inhibition, % at 10 µM | 360,000 tested, 0.22% active; in the data active means inhibition above about 35%, passing the limit was not always enough; inconclusive means no clear call, values can overlap the other calls; further: plate controls were buffer without enzyme for full effect and enzyme alone for no effect
FBA Mtb inh: Mtb FBA enzyme inhibitors, primary screen, biochemical, fluorescence, strain H37Rv | Fructose-bisphosphate aldolase (Mycobacterium tuberculosis (strain ATCC 25618 / H37Rv)), … | purified M. tuberculosis FBA, fluorescence read-out | inhibition, % at 1 µM | 360,000 tested, 2.3% active; in the data active means inhibition above about 27%;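 further: 0% = vehicle and 100% = reference inhibitor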
Target sequence (P9WQA3 whole entry, looked up): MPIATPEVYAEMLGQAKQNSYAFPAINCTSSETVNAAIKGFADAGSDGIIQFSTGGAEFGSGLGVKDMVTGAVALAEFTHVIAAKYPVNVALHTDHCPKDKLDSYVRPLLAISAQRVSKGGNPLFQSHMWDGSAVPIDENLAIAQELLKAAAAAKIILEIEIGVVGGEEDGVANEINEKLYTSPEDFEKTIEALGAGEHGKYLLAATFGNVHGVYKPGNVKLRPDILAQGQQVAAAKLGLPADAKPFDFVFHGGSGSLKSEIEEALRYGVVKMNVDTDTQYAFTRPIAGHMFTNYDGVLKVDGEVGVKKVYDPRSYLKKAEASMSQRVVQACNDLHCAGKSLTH
GDH-TPI inh: GDH-TPI coupling enzyme inhibitors, primary screen, artefact control for M. tuberculosis FBA inhibitor project, biochemical, absorbance, full deck; GDH-TPI coupled enzyme counterscreen, NADH absorbance; inhibition, % at 4.8 µM; 360,000 tested, 1.2% active; AID 588335, 2011; in the data active means inhibition above about 30%;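 further: 0% = DMSO wells and 100% = wells lacking the enzyme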
* marks the source's active call; other numbers are inactive results. Unless noted, no stated cut-off is given here; in the data, active means inhibition above about 30%; inconclusive means no clear call, values can overlap the other calls; inactive means below that.

For Cc1ccccc1C(=O)Nc1cccc(NC(=O)c2ccc(-c3ccc(Br)cc3)o2)c1 the results were BoNT A protease 0, Anthrax LF prot -4, Autofluor counter 2432, BoNT-F LC inh -5, FBA Mtb inh -2 and GDH-TPI inh 34*.
For COc1ccc(C(=O)c2cn[nH]c2-c2cc(Cl)ccc2O)cc1 the results were BoNT A protease -1, Anthrax LF prot 0, Autofluor counter 16806*, BoNT-F LC inh 2, FBA Mtb inh -5 and GDH-TPI inh 24.
For N#CCc1ccc(NC(=O)/C=C/c2ccc([N+](=O)[O-])o2)cc1 the results were BoNT A protease 3, Anthrax LF prot -1, Autofluor counter 4639, BoNT-F LC inh 12, FBA Mtb inh -1 and GDH-TPI inh 34*.
For COc1ccc2ccn(S(=O)(=O)c3ccccc3)c2c1 the results were BoNT A protease 0, Anthrax LF prot -10, Autofluor counter 3297, BoNT-F LC inh inconclusive, FBA Mtb inh -1 and GDH-TPI inh 2.
Screening CC1CN(S(=O)(=O)c2ccc(NC(=O)CCN3C(=O)c4ccccc4C3=O)cc2)CC(C)O1 (configuration not stated) returned BoNT A protease -1, Anthrax LF prot -4, Autofluor counter 9908, BoNT-F LC inh -3, FBA Mtb inh 2 and GDH-TPI inh -2.
`O=C(NNC(=O)c1ccco1)c1cccc(Br)c1` gave BoNT A protease 5, Anthrax LF prot 5, Autofluor counter 5572, BoNT-F LC inh 10, FBA Mtb inh 0 and GDH-TPI inh 10.
For CC(C(=O)N1CCCC1)N(C)CC(=O)Nc1cccc(F)c1 (configuration not stated) the results were BoNT A protease 0, Anthrax LF prot 3, Autofluor counter 3475, BoNT-F LC inh 12, FBA Mtb inh 2 and GDH-TPI inh -13.
Screening O=C(NCCC1=CCCCC1)C1CCN(S(=O)(=O)N2CCCC2)CC1 returned BoNT A protease 0, Anthrax LF prot 3, Autofluor counter 4005, BoNT-F LC inh -1, FBA Mtb inh -3 and GDH-TPI inh -2.
For CC1(C)Cc2c(sc(/N=C/N3CCOCC3)c2C#N)C(C)(C)N1 the results were BoNT A protease 0, Anthrax LF prot 1, Autofluor counter 2225, BoNT-F LC inh -2, FBA Mtb inh 1 and GDH-TPI inh 25.
`N#CC(=Cc1ccc(O)cc1)C(N)=C(C#N)C#N` gave BoNT A protease 0, Anthrax LF prot -13, Autofluor counter 4577, BoNT-F LC inh -4, FBA Mtb inh 10 and GDH-TPI inh 37*.
Screening CC(=O)Nc1ccc(Nc2cc(C)nc3ccccc23)cc1 returned BoNT A protease -7, Anthrax LF prot -5, Autofluor counter 3638, BoNT-F LC inh inconclusive, FBA Mtb inh -1 and GDH-TPI inh 38*.
`c1ccc(C2=Nn3c(nnc3-c3cccnc3)SC2)cc1` gave BoNT A protease 4, Anthrax LF prot 1, Autofluor counter 22262*, BoNT-F LC inh 7, FBA Mtb inh 1 and GDH-TPI inh 9.
For CC(C)c1ccc(OCC(=O)NC(Cc2c[nH]c3ccccc23)C(=O)O)cc1 (configuration not stated) the results were BoNT A protease 0, Anthrax LF prot 1, Autofluor counter 4598, BoNT-F LC inh -1, FBA Mtb inh -1 and GDH-TPI inh 10.
Screening CN(C)c1ccc(NC(=O)CSc2nnc(-c3cccs3)n2Cc2ccco2)cc1 returned BoNT A protease inconclusive, Anthrax LF prot -7, Autofluor counter 22600*, BoNT-F LC inh -4, FBA Mtb inh 0 and GDH-TPI inh 6.
For CN1C(=O)NC(NC(=O)c2ccncc2)(C(F)(F)F)C1=O (configuration not stated) the results were BoNT A protease 3, Anthrax LF prot -1, Autofluor counter 15175, BoNT-F LC inh 3, FBA Mtb inh 1 and GDH-TPI inh 18.
`Cc1ccc(OCc2nc(C#N)c(N3CCN(Cc4ccccc4)CC3)o2)cc1` gave BoNT A protease -2, Anthrax LF prot -3, Autofluor counter 5276, BoNT-F LC inh -2, FBA Mtb inh 2 and GDH-TPI inh 3.
For COc1ccccc1C(=O)Nc1ccnn1C1CCN(C2CCCCC2)CC1 the results were BoNT A protease 0, Anthrax LF prot -1, Autofluor counter 5277, BoNT-F LC inh -1, FBA Mtb inh 1 and GDH-TPI inh -8.
`CCN1CCN(c2ccc(NC(=O)c3cccc(F)c3)cc2Cl)CC1` gave BoNT A protease -1, Anthrax LF prot -6, Autofluor counter 4498, BoNT-F LC inh -1, FBA Mtb inh 3 and GDH-TPI inh -2.
`O=C1NC(=S)N/C1=C/c1cccc([N+](=O)[O-])c1O` gave BoNT A protease -1, Anthrax LF prot -4, Autofluor counter 11977, BoNT-F LC inh -5, FBA Mtb inh -6 and GDH-TPI inh 5.
For CCOC(=O)c1[nH]c2ccc(OC)cc2c1NC(=O)NC(C)C the results were BoNT A protease 0, Anthrax LF prot -1, Autofluor counter 2647, BoNT-F LC inh -8, FBA Mtb inh 35* and GDH-TPI inh 2.
For CCOC(=O)C1CCCN(C(=O)c2ccc3c(=O)n(CCOC)c(=S)[nH]c3c2)C1 (configuration not stated) the results were BoNT A protease 1, Anthrax LF prot -1, Autofluor counter 20489*, BoNT-F LC inh 1, FBA Mtb inh -1 and GDH-TPI inh -1.
Screening Cn1cccc1/C=N/NC(=O)c1ccc[n+]([O-])c1 returned BoNT A protease 0, Anthrax LF prot -7, Autofluor counter 4413, BoNT-F LC inh -4, FBA Mtb inh -1 and GDH-TPI inh 21.
Cc1ccc(NC(=O)NCCN2CCCCC2)cc1 was read as BoNT A protease -4, Anthrax LF prot -7, Autofluor counter 3758, BoNT-F LC inh inconclusive, FBA Mtb inh 4 and GDH-TPI inh 6.
For O=C(NCc1ccccn1)c1ccc(Br)s1 the results were BoNT A protease -5, Anthrax LF prot -10, Autofluor counter 17043*, BoNT-F LC inh -9, FBA Mtb inh -2 and GDH-TPI inh 11.

High-throughput results deposited in PubChem BioAssay by several laboratories.
